Reference: PubChem BioAssay (NCATS)
Inconclusive results are not listed. Calls of active or inactive are those of the source. The call rests on the fitted dose curve; in most records, active means well fitted cell-killing curve with a large enough effect; inconclusive means small, poorly fitted or top-dose-only effect, or effect the other way; inactive means no such curve, though single readings can be large or run the other way. Non-standard residues stand in square brackets, D forms with d. Residues, ends and D or L forms follow the SMILES beside them. *: point of attachment. Sta = CC(C)C[C@H](N)[C@@H](O)CC(=O)O; Isovaleryl = CC(C)CC(=O)*

Assay: Quantitative High-Throughput drug screen in 47 multiple myeloma cell lines against the NCATS MIPE library collection: Karpas620_DSMZ cell viability assay (AID 1918959); further: nearly all actives have a fitted effect of over 30% in size
Settings: Karpas620 myeloma viability, CellTiter-Glo ATP luminescence, 48 h; series mostly up to 45.8 µM; viability (% of DMSO): at the top concentration
From the text: PI: Beverly A. Mock Ph.D.
Laboratory of Cancer Biology and Genetics,
Center for Cancer Research, National Cancer Institute,
National Institute of Health, Bethesda, Maryland
Drug resistance and disease progression are common in multiple myeloma (MM) patients, underscoring the need for new therapeutic combinations. […] We hypothesized that effective combinations would reduce MYC expression and enhance p16 activity. […] These preclinical data identify potentially useful drug combinations for evaluation in drug-resistant MM and reveal potential mechanisms of combined drug sensitivity.
Described herein is the primary MIPE qHTS used to cherrypick compounds. Validated compounds were then further tested for potential synergistic activiy.
[1] Peat TJ, Gaikwad SM, Dubois W, Gyabaah-Kessie N, Zhang S, Gorjifard S, Phyo Z, Andres M, Hughitt VK, Simpson RM, Miller MA, Girvin AT, Taylor A, Williams D, D'Antonio N, Zhang Y, Rajagopalan A, Flietner E, Wilson K, Zhang X, Shinn P, Klumpp-Thomas C, McKnight C, Itkin Z, Chen L, Kazandijian D, Zhang J, Michalowski AM, Simmons JK, Keats J, Thomas CJ, Mock BA. Drug combinations identified by high-throughput screening promote cell cycle transition and upregulate Smad pathways in myeloma. Cancer Lett. 2023 Aug 1;568:216284. doi: 10.1016/j.canlet.2023.216284. Epub 2023 Jun 24. PMID: 37356470; PMCID: PMC10408729.
SEQUENCE No. (e.g., 1, 2, 3, etc.); […] (e.g., Cells, Incubation, Reagent, etc.); VALUE and DESCRIPTION.
1; Cells; 5 uL; white, solid bottom 1536-well Greiner assay plate.
2; Compounds; 23 nL; Kalypsis pin tool (Wako USA) equipped with a 1536-well pin head to transfer to the assay plates.
3; Incubation; 48 hours; 37C incubation.
4; Reagent;5uL; CellTiter Glo (Promega).
5; Detector; 425V; Luminescence; Viewlux PerkinElmer.
NOTES (numbers refer to Sequence numbers above)
1. The cell-based screening methods employed in this study were like those previously published. Briefly, the corresponding myeloma cell lines were screened in 1,536-well plates with 500 cells, 5-uL per well for inhibition of cell viability (assessed by measuring ATP levels with CellTiterGlo).
2. NCATS MIPE 4.0 library of approved and investigational drugs were added using the Kalypsis pin tool. Wells treated with DMSO only for 100% viability and media only wells for 0% viability were used as controls.
3. The assay plates were covered and incubated for 48 hours in a 37C, 5% CO2 incubator with controlled humidity.
4. After 48 hours, CellTilter-GloTM luminescent substrate mix (Promega) reagent was added to the assay plate and plates we incubated for 5 min at room temperature.
5. Signal was measured as median relative luminescence units on a ViewLux (PerkinElmer) multiplate reader.
[1] Heske CM, Davis MI, Baumgart JT, Wilson K, Gormally MV, Chen L, Zhang X, Ceribelli M, Duveau DY, Guha R, Ferrer M, Arnaldez FI, Ji J, Tran HL, Zhang Y, Mendoza A, Helman LJ, Thomas CJ. Matrix Screen Identifies Synergistic Combination of PARP Inhibitors and Nicotinamide Phosphoribosyltransferase (NAMPT) Inhibitors in Ewing Sarcoma. Clin Cancer Res. 2017 Dec 1;23(23):7301-7311. doi: 10.1158/1078-0432.CCR-17-1121. Epub 2017 Sep 12. PMID: 28899971; PMCID: PMC6636827.
Potency means the concentration at half of the fitted maximal effect.

| Structure (SMILES) | viability (% of DMSO) | Potency |
| --- | --- | --- |
| Cc1cc(=O)oc2cc(O)ccc12 | 99% (inactive) |  |
| Nc1ncn([C@H]2C[C@H](O)[C@@H](CO)O2)c(=O)n1 |  | 0.132 µM (active) |
| Nc1nc(OCc2ccccc2)c2[nH]cnc2n1 | 80.5% (inactive) |  |
| CN(c1nccc(=O)[nH]1)C1CCN(c2nc3ccccc3n2Cc2ccc(F)cc2)CC1 | 110% (inactive) |  |
| CC1Cc2ccccc2N1NC(=O)c1ccc(Cl)c(S(N)(=O)=O)c1 (stereo not given) | 88.5% (inactive) |  |
| COc1c2occc2cc2ccc(=O)oc12 | 101% (inactive) |  |
| CC(C)c1ccc2c(c1)c(SC(C)(C)C)c(CC(C)(C)C(=O)O)n2Cc1ccc(Cl)cc1 | 100% (inactive) |  |
| CCOC(=O)C1=C(O)C(=O)N(Cc2ccccc2)C1 | 93.1% (inactive) |  |
| CN(C)c1ccc(O)c2c1C[C@H]1C[C@H]3[C@H](N(C)C)C(=O)C(C(N)=O)=C(O)[C@@]3(O)C(=O)C1=C2O | 117% (inactive) |  |
| CCCCCCCCOc1ccccc1C(=O)Nc1ccc(C(=O)OCC[N+](C)(CC)CC)cc1 |  | 5.9 µM (active) |
| Clc1ccc(C(Cn2ccnc2)OCc2c(Cl)cccc2Cl)c(Cl)c1 (stereo not given) |  | 18.7 µM (active) |
| CS(=O)(=O)OCCCCOS(C)(=O)=O | 120% (inactive) |  |
| Nc1ccn([C@@H]2O[C@H](CO)[C@@H](O)C2O)c(=O)n1 (stereo not given in full) | 105% (inactive) |  |
| CCOC(=O)C(C)Oc1cccc2c(=O)n(CC(=O)Nc3ccc4c(c3)OCCO4)ccc12 (stereo not given) | 129% (inactive) |  |
| CCC(C)(Oc1ccc(C2(c3ccc(OC(C)(CC)C(=O)O)cc3)CCCCC2)cc1)C(=O)O (stereo not given) | 114% (inactive) |  |
| c1cnc2cc3c(cc2n1)C1CNCC3C1 | 107% (inactive) |  |
| CCN(CCO)CCCC(C)Nc1ccnc2cc(Cl)ccc12 (stereo not given) | 121% (inactive) |  |
| CC(=O)NC[C@H]1CN(c2ccc(N3CCOCC3)c(F)c2)C(=O)O1 | 117% (inactive) |  |
| CC(C)[C@H](N)C(=O)OCCOCn1cnc2c(=O)[nH]c(N)nc21 | 64.3% (inactive) |  |
| O=C(OC1C[C@H]2CC[C@@H](C1)[N+]21CCCC1)C(O)(c1ccccc1)c1ccccc1 (stereo not given in full) | 110% (inactive) |  |

| Structure (SMILES) | viability (% of DMSO) | Potency |
| --- | --- | --- |
| C[C@H](Cc1ccc(O)c(O)c1)[C@@H](C)Cc1ccc(O)c(O)c1 |  | 5.26 µM (active) |
| Nc1ccc(S(N)(=O)=O)cc1 | 118% (inactive) |  |
| CC(C)(S)[C@@H](N)C(=O)O | 103% (inactive) |  |
| CC(C)CC(=O)N[C@H](C(=O)N[C@H](C(=O)N[C@@H](CC(C)C)[C@@H](O)CC(=O)N[C@@H](C)C(=O)N[C@@H](CC(C)C)[C@@H](O)CC(=O)O)C(C)C)C(C)C (Isovaleryl-VV[Sta]A[Sta]-OH) | 111% (inactive) |  |
| O=C(O)CCNC(=O)c1ccc(N=Nc2ccc(O)c(C(=O)O)c2)cc1 | 120% (inactive) |  |
| O=c1cc(N2CCOCC2)oc2c(-c3ccccc3)cccc12 | 106% (inactive) |  |
| CN(C)C(=O)COC(=O)Cc1ccc(OC(=O)c2ccc(N=C(N)N)cc2)cc1 |  | 7.43 µM (active) |
| CCOC(=O)c1c(C)n(C)c2ccc(O)cc12 | 103% (inactive) |  |
| Cc1nc(Nc2ncc(C(=O)Nc3c(C)cccc3Cl)s2)cc(N2CCN(CCO)CC2)n1 |  | 16.6 µM (active) |
| O=c1c(O)c(-c2cc(O)c(O)c(O)c2)oc2cc(O)cc(O)c12 | 109% (inactive) |  |
| C[C@@H](c1ncncc1F)[C@](O)(Cn1cncn1)c1ccc(F)cc1F | 100% (inactive) |  |
| Cc1cc2c(s1)Nc1ccccc1N=C2N1CCN(C)CC1 | 126% (inactive) |  |
| Nc1cc(C(Cl)=C(Cl)Cl)c(S(N)(=O)=O)cc1S(N)(=O)=O | 96.8% (inactive) |  |
| Cc1cccc(C#Cc2ccccc2)n1 | 124% (inactive) |  |
| Cc1ncc([N+](=O)[O-])n1CC(C)O (stereo not given) | 108% (inactive) |  |
| C[C@]12CCC(=O)C=C1CC[C@@H]1[C@H]2[C@@H](O)C[C@@]2(C)[C@H]1CC[C@]2(O)C(=O)CO | 108% (inactive) |  |
| CN(C)c1ccc2nc3ccc(=[N+](C)C)cc-3sc2c1 |  | 3.72 µM (active) |
| Oc1ccc2ccccc2c1SSc1c(O)ccc2ccccc12 |  | 10.5 µM (active) |
| O=C(c1ccccc1)c1ccc2n1CCC2C(=O)O (stereo not given) | 93.5% (inactive) |  |
| Cc1cc2cc3c(C)cc(=O)oc3c(C)c2o1 |  | 23.5 µM (active) |
